How the values were obtained:
[1] = target: T1, Muscle, skeletal receptor tyrosine-protein kinase (Homo sapiens) (UniProt O15146); conditions: at 1 µM;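 also: reported value is the mean percent inhibition of MuSK kinase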
T1 sequence (whole entry): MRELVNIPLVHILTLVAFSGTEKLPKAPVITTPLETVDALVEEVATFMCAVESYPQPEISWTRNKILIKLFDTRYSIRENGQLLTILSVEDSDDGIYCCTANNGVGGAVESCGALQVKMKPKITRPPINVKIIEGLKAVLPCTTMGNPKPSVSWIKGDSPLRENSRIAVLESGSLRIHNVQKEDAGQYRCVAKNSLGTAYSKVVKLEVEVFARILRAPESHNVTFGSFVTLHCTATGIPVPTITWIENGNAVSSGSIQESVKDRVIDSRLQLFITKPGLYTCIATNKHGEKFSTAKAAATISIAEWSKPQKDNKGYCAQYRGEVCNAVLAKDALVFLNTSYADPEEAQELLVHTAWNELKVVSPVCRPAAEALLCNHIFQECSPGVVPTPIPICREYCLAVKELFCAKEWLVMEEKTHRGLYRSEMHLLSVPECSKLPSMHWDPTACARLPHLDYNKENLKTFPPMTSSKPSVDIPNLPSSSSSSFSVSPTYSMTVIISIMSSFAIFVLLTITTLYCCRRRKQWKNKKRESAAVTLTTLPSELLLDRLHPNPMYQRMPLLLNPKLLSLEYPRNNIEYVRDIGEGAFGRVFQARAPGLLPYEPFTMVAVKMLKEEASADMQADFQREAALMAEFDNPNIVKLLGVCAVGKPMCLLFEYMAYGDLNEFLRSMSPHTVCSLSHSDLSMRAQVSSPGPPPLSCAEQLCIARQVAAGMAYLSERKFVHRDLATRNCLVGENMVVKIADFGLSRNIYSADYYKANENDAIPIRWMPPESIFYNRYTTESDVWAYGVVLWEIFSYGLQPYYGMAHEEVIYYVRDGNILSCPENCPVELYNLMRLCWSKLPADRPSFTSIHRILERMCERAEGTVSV

[2] = target: Platelet-derived growth factor receptor alpha (Homo sapiens) (UniProt P16234); conditions: at 0.1 µM
Sequence of Platelet-derived growth factor receptor alpha (Homo sapiens) (P16234 whole entry): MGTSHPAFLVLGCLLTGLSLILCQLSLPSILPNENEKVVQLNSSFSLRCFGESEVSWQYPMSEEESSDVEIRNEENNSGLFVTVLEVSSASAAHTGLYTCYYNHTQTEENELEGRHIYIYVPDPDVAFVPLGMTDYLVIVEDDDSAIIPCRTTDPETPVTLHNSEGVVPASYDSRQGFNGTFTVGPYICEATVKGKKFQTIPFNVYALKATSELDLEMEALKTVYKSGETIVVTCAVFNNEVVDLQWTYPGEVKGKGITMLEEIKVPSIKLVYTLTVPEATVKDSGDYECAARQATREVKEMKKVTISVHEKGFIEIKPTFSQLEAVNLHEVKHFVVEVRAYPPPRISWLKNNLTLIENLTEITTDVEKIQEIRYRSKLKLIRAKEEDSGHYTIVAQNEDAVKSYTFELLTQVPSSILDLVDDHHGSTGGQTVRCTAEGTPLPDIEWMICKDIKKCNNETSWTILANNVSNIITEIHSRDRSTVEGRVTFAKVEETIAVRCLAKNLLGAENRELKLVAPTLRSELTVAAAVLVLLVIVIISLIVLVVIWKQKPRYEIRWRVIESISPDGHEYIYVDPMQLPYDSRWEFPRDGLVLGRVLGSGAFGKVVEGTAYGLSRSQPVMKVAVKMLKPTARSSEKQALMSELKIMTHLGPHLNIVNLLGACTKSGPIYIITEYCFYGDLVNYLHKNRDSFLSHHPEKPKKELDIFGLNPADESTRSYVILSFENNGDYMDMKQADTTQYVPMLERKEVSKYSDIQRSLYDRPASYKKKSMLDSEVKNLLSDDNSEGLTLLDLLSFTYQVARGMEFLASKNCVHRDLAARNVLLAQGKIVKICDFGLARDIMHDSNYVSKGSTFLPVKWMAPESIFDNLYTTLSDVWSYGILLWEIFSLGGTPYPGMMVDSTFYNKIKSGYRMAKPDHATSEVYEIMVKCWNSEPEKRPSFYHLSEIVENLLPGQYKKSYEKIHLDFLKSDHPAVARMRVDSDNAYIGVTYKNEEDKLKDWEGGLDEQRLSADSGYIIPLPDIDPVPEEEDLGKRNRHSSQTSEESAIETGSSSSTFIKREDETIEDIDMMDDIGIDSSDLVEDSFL

[3] = target: Platelet-derived growth factor receptor alpha (Homo sapiens) (UniProt P16234); conditions: at 1 µM
[4] = test system: Platelet-derived growth factor receptor alpha (Homo sapiens), P16234 [D842V]; conditions: at 0.1 µM
Sequence of Platelet-derived growth factor receptor alpha (Homo sapiens), P16234 [D842V] (P16234 whole entry D842V): as the sequence (P16234 whole entry) above, with D842V counted along it

[5] = test system: Platelet-derived growth factor receptor alpha (Homo sapiens), P16234 [D842V]; conditions: at 1 µM
[6] = test system: Platelet-derived growth factor receptor alpha (Homo sapiens), P16234 [T674I]; conditions: at 0.1 µM
[7] = test system: Platelet-derived growth factor receptor alpha (Homo sapiens), P16234 [T674I]; conditions: at 1 µM
[8] = test system: Platelet-derived growth factor receptor alpha (Homo sapiens), P16234 [V561D]; conditions: at 0.1 µM
[9] = test system: Platelet-derived growth factor receptor alpha (Homo sapiens), P16234 [V561D]; conditions: at 1 µM
[10] = target: Platelet-derived growth factor receptor beta (Homo sapiens) (UniProt P09619); conditions: at 0.1 µM
[11] = target: Platelet-derived growth factor receptor beta (Homo sapiens) (UniProt P09619); conditions: at 1 µM
[12] = target: Tyrosine-protein kinase FRK (Homo sapiens) (UniProt P42685); conditions: at 0.1 µM
Sequence of Tyrosine-protein kinase FRK (Homo sapiens) (P42685 whole entry): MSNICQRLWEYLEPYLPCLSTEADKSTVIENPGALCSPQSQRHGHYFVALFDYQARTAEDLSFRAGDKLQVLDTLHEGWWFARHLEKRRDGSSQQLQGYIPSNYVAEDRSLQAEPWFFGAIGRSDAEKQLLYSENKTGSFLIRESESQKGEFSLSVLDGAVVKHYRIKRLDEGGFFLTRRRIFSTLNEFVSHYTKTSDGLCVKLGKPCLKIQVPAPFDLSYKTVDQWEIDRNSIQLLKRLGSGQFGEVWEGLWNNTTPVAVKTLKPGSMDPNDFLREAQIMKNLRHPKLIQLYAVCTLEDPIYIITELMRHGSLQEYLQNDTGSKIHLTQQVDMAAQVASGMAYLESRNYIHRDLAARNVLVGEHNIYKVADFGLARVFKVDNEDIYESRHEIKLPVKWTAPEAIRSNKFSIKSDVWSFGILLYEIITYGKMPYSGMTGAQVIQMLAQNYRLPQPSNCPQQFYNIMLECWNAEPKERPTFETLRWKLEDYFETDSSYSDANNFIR

[13] = target: Tyrosine-protein kinase FRK (Homo sapiens) (UniProt P42685); conditions: at 1 µM
[14] = target: Protein-tyrosine kinase 2-beta (Homo sapiens) (UniProt Q14289); conditions: at 0.1 µM
[15] = target: Protein-tyrosine kinase 2-beta (Homo sapiens) (UniProt Q14289); conditions: at 1 µM
[16] = target: Proto-oncogene tyrosine-protein kinase receptor Ret (Homo sapiens) (UniProt P07949); conditions: at 0.1 µM
Sequence of Proto-oncogene tyrosine-protein kinase receptor Ret (Homo sapiens) (P07949 whole entry): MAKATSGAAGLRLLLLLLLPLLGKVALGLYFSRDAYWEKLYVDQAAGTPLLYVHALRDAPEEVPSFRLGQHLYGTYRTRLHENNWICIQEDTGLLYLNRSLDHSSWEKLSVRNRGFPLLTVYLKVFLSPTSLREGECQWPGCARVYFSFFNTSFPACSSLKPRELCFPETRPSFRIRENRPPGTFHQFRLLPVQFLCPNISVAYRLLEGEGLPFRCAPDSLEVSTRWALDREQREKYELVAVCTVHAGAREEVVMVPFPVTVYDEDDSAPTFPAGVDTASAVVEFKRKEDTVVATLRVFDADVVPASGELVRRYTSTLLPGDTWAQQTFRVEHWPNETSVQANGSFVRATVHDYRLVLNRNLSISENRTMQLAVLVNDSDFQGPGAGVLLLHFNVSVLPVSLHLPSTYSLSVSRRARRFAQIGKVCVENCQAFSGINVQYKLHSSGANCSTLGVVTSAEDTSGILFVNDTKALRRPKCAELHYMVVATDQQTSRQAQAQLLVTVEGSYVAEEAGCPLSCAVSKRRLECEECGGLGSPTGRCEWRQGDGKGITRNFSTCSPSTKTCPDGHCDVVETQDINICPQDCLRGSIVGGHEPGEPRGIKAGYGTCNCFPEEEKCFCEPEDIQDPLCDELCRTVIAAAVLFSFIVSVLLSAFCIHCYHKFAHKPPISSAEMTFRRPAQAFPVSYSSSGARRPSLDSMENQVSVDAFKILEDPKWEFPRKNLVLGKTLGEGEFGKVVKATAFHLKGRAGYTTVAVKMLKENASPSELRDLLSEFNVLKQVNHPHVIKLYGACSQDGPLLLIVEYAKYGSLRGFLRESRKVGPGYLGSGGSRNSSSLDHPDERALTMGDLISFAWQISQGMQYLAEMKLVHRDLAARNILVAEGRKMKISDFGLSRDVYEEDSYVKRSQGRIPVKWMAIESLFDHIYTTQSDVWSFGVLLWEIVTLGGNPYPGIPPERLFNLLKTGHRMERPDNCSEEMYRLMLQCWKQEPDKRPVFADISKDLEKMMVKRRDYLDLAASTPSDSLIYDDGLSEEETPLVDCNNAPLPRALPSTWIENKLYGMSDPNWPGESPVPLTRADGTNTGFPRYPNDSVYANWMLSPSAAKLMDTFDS

[17] = target: Proto-oncogene tyrosine-protein kinase receptor Ret (Homo sapiens) (UniProt P07949); conditions: at 1 µM
[18] = test system: Proto-oncogene tyrosine-protein kinase receptor Ret (Homo sapiens), P07949 [V804L]; conditions: at 0.1 µM
Sequence of Proto-oncogene tyrosine-protein kinase receptor Ret (Homo sapiens), P07949 [V804L] (P07949 whole entry V804L): as the sequence (P07949 whole entry) above, with V804L counted along it

[19] = test system: Proto-oncogene tyrosine-protein kinase receptor Ret (Homo sapiens), P07949 [V804L]; conditions: at 1 µM
[20] = test system: Proto-oncogene tyrosine-protein kinase receptor Ret (Homo sapiens), P07949 [Y791F]; conditions: at 0.1 µM

SMILES	inhibition [1]	inhibition [2]	inhibition [3]	inhibition [4]	inhibition [5]	inhibition [6]	inhibition [7]	inhibition [8]	inhibition [9]	inhibition [10]	inhibition [11]	inhibition [12]	inhibition [13]	inhibition [14]	inhibition [15]	inhibition [16]	inhibition [17]	inhibition [18]	inhibition [19]	inhibition [20]
COc1cc2c(cc1Nc1nc(N3CCc4ccccc43)c3cc[nH]c3n1)N(C(=O)CN(C)C)CC2	4.18%	4.13%	3.64%	0.92%	-1.2%	1.67%	0.13%	-0.57%	2.32%	1.46%	3.27%	0.34%	0.69%	59.7%	90%	3.49%	9.16%	0.54%	4.92%	1.4%
COc1cc2ncn(-c3cc(OCc4ccccc4C(F)(F)F)c(C(N)=O)s3)c2cc1OC	32.7%	47.1%	83.5%	29.5%	79.9%	19.1%	68%	36.6%	84.9%	45%	83.5%	3.08%	3.46%	2.32%	19.4%	14.5%	41.6%	10.4%	34.3%	17.9%
COc1cc2ncn(-c3cc(O[C@H](C)c4ccccc4Cl)c(C(N)=O)s3)c2cc1OC	78.2%	73.2%	100%	42.1%	88.2%	56.5%	97.2%	50.5%	87.3%	59.7%	95.3%	2.17%	2.07%	10.3%	32.2%	18.2%	51.8%	19.5%	54.8%	20.7%
N#Cc1c(NC(=O)c2cccc3ccccc23)sc2c1CCCC2	4.97%	6.56%	12.2%	4.04%	4.85%	4.77%	9.67%	3.45%	6.79%	3.17%	9.27%	2.64%	1.48%	2.95%	5.82%	5.35%	5.82%	3.1%	3.6%	5.18%
O=C(Nc1n[nH]c2nc(-c3ccco3)c(Br)cc12)C1CC1	6.32%	4.56%	12.9%	0.77%	4.15%	5.19%	6.07%	0.75%	4.4%	3.97%	6.81%	1.22%	4.35%	-1.24%	3.71%	6.36%	4.7%	4.14%	0.95%	4.67%
NCc1ccc(-c2nc(-c3ccc(Cl)c(O)c3)c(-c3ccncc3)[nH]2)cc1	2.08%	6.86%	25.6%	6.11%	31%	2.74%	2.2%	5.6%	25.9%	7.07%	31%	5.22%	35.3%	3.97%	-0.14%	47.6%	76.6%	1.17%	7.47%	39.5%
COc1ccc(-c2nn3ncccc3c2-c2ccnc(Nc3ccc(Cl)c(C(F)(F)F)c3)n2)cc1	1.1%	3.58%	7.86%	0.96%	1.8%	3.16%	5.2%	3.43%	3.24%	2.18%	5.76%	1.65%	0.79%	5.54%	10.5%	2.17%	-0.91%	2.33%	6.71%	2.51%
Cc1ccc(NC(=O)c2ccnc(N3CCCC3)c2)cc1-c1ccc(C(=O)NCC2CC2)cc1	9.18%	9.86%	20.7%	3.63%	5.68%	6.03%	5.86%	2.7%	11.8%	6.34%	13.4%	2.28%	2.38%	12.2%	9.43%	6.99%	9.44%	8.29%	9.54%	10.7%
COc1cc(C)c(NC(=O)CN(C)C)cc1Nc1nc(Nc2cccc(F)c2C(N)=O)c2cc[nH]c2n1	28.9%	7.3%	16.9%	1.18%	3.96%	0.9%	3.29%	1.13%	10.8%	2.12%	15%	0.21%	1%	93.1%	98%	1.91%	5.56%	4.41%	20.7%	5.09%
O=C1NC(=O)C(c2ccccc2Cl)=C1Nc1cccc(O)c1	6.51%	5.26%	9.63%	0.89%	-0.58%	1.6%	2.66%	1.34%	2.14%	4.9%	3.43%	0.88%	0.39%	5.7%	8.51%	1.55%	7.91%	3.61%	2.98%	2.99%
COC(=O)Nc1nc2cc(Oc3cccc(NC(=O)Nc4cc(C(F)(F)F)ccc4F)c3)ccc2[nH]1	32.3%	48.6%	80.2%	2.6%	8.72%	4.75%	37.5%	40.7%	87.4%	11.4%	45.3%	-0.02%	1.37%	0.22%	-4.43%	17%	61.1%	4.35%	8.1%	9.63%
NC(=O)c1ccc(-c2nc(-c3ccccn3)c(-c3ccc4c(c3)OCO4)[nH]2)cc1	3.59%	6.2%	9.06%	1.44%	2.57%	8.08%	5.68%	2.28%	4.53%	2.41%	7.47%	0.98%	-0.16%	1.97%	6.61%	6.29%	8.97%	4.67%	5.88%	6.95%
CC(=O)Nc1cccc(C#Cc2cncnc2Nc2ccc(OCc3cccc(F)c3)c(Cl)c2)n1	2.93%	2.49%	8.73%	1.14%	2.21%	-0.15%	-0.14%	3.24%	1.4%	6.88%	9.6%	0.61%	1.2%	-2.77%	8.14%	-1.11%	2.59%	0.14%	10.2%	0.37%

— ChEMBL document CHEMBL1961873, “Compounds: GSK PKIS; Assays: Nanosyn kinase panel” (2012)
